Data as given in PubChem BioAssay AID463173 (ICCB-Longwood Screening Facility, Harvard Medical School, 2010).
In all, about 52,000 compounds went through this assay and about 4,300 (8.3%) were called active. No stated cut-off is given here; in the data, active means survival mostly below about 52% (no sharp cut-off); inactive means mostly above about 56%. The entries come from a sample that favours actives as a whole.

test system: DeltatarO mutant; assay: S. aureus survival, RN4220 and DeltatarO strains – OD600, teichoic acid synthesis inhibitors, primary screen (AID 463173); conditions: S. aureus RN4220 wild type/DeltatarO growth, OD600, 18 h, stronger effect = lower value, screened at 18.75 µg/mL (by protocol)

Row | SMILES | survival
1 | CCOc1ccc(S(=O)(=O)N2CCN(Cc3nc4ccc(C)cc4o3)CC2)cc1 | 73% (inactive)
2 | CCOC(=O)Cn1c(=O)n(C2CCCCC2)c2nc(-c3ccc(OCC)cc3)nc(C(N)=O)c21 | 86% (inactive)
3 | CC(C)c1nc2ccc(C(=O)NCCCN3CCN(c4ccccc4)CC3)cc2o1 | 120% (inactive)
4 | COc1cccc2cc(C(=O)NCCc3c(C)[nH]c4ccc(F)cc34)c(=O)oc12 | 53% (inactive)
5 | Cc1c(CNCc2ccc(Cl)cc2)c(C(=O)O)c(C)n1Cc1ccc(F)cc1 | 77% (inactive)
6 | Cn1c(=O)c2c(nc(CN3CCN(c4ccccc4F)CC3)n2Cc2ccccc2F)n(C)c1=O | 92% (inactive)
7 | O=S(=O)(c1ccc(C2CCCCC2)cc1)N1CCN(c2ccc(Cl)c(Cl)c2)CC1 | 54% (active)
8 | O=C(Nc1ccc(F)c(Cl)c1)N1CC=C(c2c[nH]c3ccccc23)CC1 | 77% (inactive)
9 | Cc1cccc(CCNCc2cc3cc4c(cc3[nH]c2=O)OCO4)c1 | 85% (inactive)
10 | CCOc1ccc(-n2c(SCC(=O)Nc3ccccc3OC)nc3c(oc4ccccc43)c2=O)cc1 | 69% (inactive)
11 | COC(=O)c1ccc(-c2ccc(/C=N/NC(=O)CC3(C)OCCCO3)o2)cc1 | 96% (inactive)
12 | Cc1ccc(S(=O)(=O)Nc2ccc3nc(-c4cccc(Cl)c4)oc3c2)cc1 | 28% (active)
13 | Cc1ccc(-c2nc3c4ccccc4n(Cc4cccc(Cl)c4)c(=O)n3n2)cc1 | 123% (inactive)
14 | Cn1c(=O)[nH]c(=O)c2c1nc(CN1CCN(c3ccccc3F)CC1)n2Cc1ccc(F)cc1 | 122% (inactive)
15 | COc1ccc(-c2ccc(NS(=O)(=O)c3cccc(C)c3)cc2)nn1 | 75% (inactive)
16 | COc1ccc(C2c3c(oc4ccccc4c3=O)C(=O)N2Cc2ccc3c(c2)OCO3)cc1 (centres undefined) | 71% (inactive)
17 | COc1ccc(-c2cc(=O)c3cc(OCC(=O)OC(C)C)ccc3o2)cc1 | 124% (inactive)
18 | CCC(=O)N1CCc2cc(Br)cc(S(=O)(=O)CCC(=O)NCc3ccc(F)cc3)c21 | 80% (inactive)
19 | Cc1ccc(NC(=O)c2ccc(CN3CC(=O)N4CCCCC4C3=O)cc2)cc1 (centres undefined) | -5% (active)
20 | COc1ccc(NC(=O)c2oc3ccccc3c2NC(=O)C23CC4CC(CC(C4)C2)C3)c(OC)c1 | 67% (inactive)
21 | COCCN1C(=O)c2[nH]nc(-c3cc(C)ccc3O)c2C1c1ccc(C(C)C)cc1 (centres undefined) | 1% (active)
22 | COc1ccc2c(c1)c(=O)c(C(=O)c1ccc(C)c(C)c1)cn2CC(=O)Nc1ccc2c(c1)OCCO2 | 76% (inactive)
23 | Cc1nc(-c2cccc(S(=O)(=O)N3CCC(C(=O)NCc4ccccc4)CC3)c2)no1 | 109% (inactive)

Row | SMILES | survival
24 | CCOc1ccc(N2C(=O)N(Cc3ccc(C)cc3C)c3ccccc3S2(=O)=O)cc1 | 94% (inactive)
25 | COCCNC(=O)c1ccc2nc(CCc3ccccc3)oc2c1 | 112% (inactive)
26 | Cc1ccc(NC(=O)Cn2c(=O)n(-c3ccc(CC(=O)NCC4CCCO4)cc3)c(=O)c3ccccc32)cc1 (centres undefined) | 95% (inactive)
27 | Cn1c(/C(C#N)=C/C2CC=CCC2)nc2ccccc21 (centres undefined) | 78% (inactive)
28 | O=C(COCc1cc(-c2cccs2)on1)N1CCN(c2ccccc2)CC1 | 72% (inactive)
29 | CCc1c(C)sc(NC(=O)c2cc(-c3ccc(OC)c(OC)c3)on2)c1C#N | 149% (inactive)
30 | COc1cc(C2c3c(-c4ccc(C)cc4)n[nH]c3C(=O)N2c2ccc(F)cc2)ccc1O (centres undefined) | 95% (inactive)
31 | Cc1ccc(NC(=O)CCSCCc2ccccn2)cc1 | 93% (inactive)
32 | COC(=O)C1=CN(C2CC2)C=C(C(=O)OC)C1c1ccsc1 | 60% (active)
33 | COc1ccc(CCC(=O)NCc2ccc3c(c2)CCN3C(=O)c2ccc(Cl)cc2)cc1 | 89% (inactive)
34 | COCCn1c(CNC(=O)c2cccc(C)c2)nc2cccnc21 | 95% (inactive)
35 | COc1ccc(N(C)C(=O)c2nn(-c3ccc(C)cc3)c(=O)n(C)c2=O)c(OC)c1 | 82% (inactive)
36 | Cc1ccc(-c2cc(C(=O)NCc3cnn(C)c3C)c3ccccc3n2)cc1C | 49% (active)
37 | O=C(NC1CCCCC1)C1OC(c2ccccc2)OC1C(=O)NC1CCCCC1 (centres undefined) | 86% (inactive)
38 | CCN(CC)Cc1c(NC(=O)c2ccc(OC)cc2)sc2c1CCCC2 | 71% (inactive)
39 | CCCCOc1ccccc1CC1C(=O)Nc2ccc(Br)cc21 (centres undefined) | 14% (active)
40 | Cc1cc2c(C)nc3ccc(C(=O)O)cc3c2o1 | 71% (inactive)
41 | CCCCC(=O)Nc1cccc(-c2nc3ccccc3s2)c1 | 41% (active)
42 | CCOc1ccc(CCNC(=O)c2cnc3c(-c4ccc(F)cc4)c(C)nn3c2C)cc1OCC | 134% (inactive)
43 | COc1ccc(-c2nc3c4ccccc4n(CC(=O)Nc4cc(F)ccc4F)c(=O)n3n2)cc1 | 84% (inactive)
44 | CCOC(=O)c1c(-c2ccccc2)oc2ccc(OCc3cccc(Br)c3)cc12 | 38% (active)
45 | COc1cc(OC)c(OC)cc1CN1CCN(S(=O)(=O)c2ccc(NC(C)=O)cc2)CC1 | 79% (inactive)
46 | CCn1c(=O)c2cc(C(=O)N(CCCOC(C)C)Cc3ccco3)sc2c2ccccc21 | 8% (active)

Row | SMILES | survival
47 | COc1cc(NS(=O)(=O)c2cc(Br)cc3c2N(C(C)=O)C(C)C3)cc(OC)c1 (centres undefined) | 20% (active)
48 | Cc1noc(-c2ccc(NC(C)c3ccccc3)c([N+](=O)[O-])c2)n1 (centres undefined) | 70% (inactive)
49 | COc1ccc(C2C(C(=O)Nc3cccnc3)=C(C)Nc3nc(SCc4ccccc4)nn32)cc1 (centres undefined) | 57% (inactive)
50 | COc1cc(C2CC(=O)c3c([nH]c(C(=O)OCc4ccc(C)cc4)c3C)C2)cc(OC)c1OC (centres undefined) | 83% (inactive)
51 | Cc1cc(Nc2ccc(C)c(Cl)c2)n2nc(-c3ccccc3)nc2n1 | 57% (inactive)
52 | CCN(CC)c1ccc(C(=O)N2CCC(c3c[nH]c4ccccc34)(c3c[nH]c4ccccc34)CC2)cc1 | 104% (inactive)
53 | COc1ccc(NC(=O)c2oc3ccc(S(=O)(=O)N4CCCCC4)cc3c2C)cc1 | 87% (inactive)
54 | CCOc1ccccc1NC(=O)COC(=O)CC(C)(C)CC1=NS(=O)(=O)c2ccccc2N1 | 79% (inactive)
55 | O=C1Nc2c(c(=O)[nH]c(=O)n2-c2ccc(F)cc2)C1(NS(=O)(=O)c1ccc(Cl)cc1)C(F)(F)F (centres undefined) | 59% (inactive)
56 | COc1ccc(OC)c(NC(=O)c2nnn(CC(=O)Nc3ccc(C(C)C)cc3)c2N)c1 | 63% (inactive)
57 | CC(C)c1ccc(NC(=O)CCNS(=O)(=O)c2ccc3c(c2)CCCC(=O)N3)cc1 | 77% (inactive)
58 | Cc1ccccc1Cn1cnc2nc3c(cc2c1=O)CC(C)CC3 (centres undefined) | 8% (active)
59 | CCC1CN(C(=O)Nc2ccc(Br)cc2F)c2ccccc2S1 (centres undefined) | 90% (inactive)
60 | O=C(Nc1ccc(F)cc1)N1CCCC(c2nc3c(nnn3Cc3ccccc3Cl)c(=O)[nH]2)C1 (centres undefined) | 88% (inactive)
61 | CCOC(=O)c1ccc(NC(=O)Nc2cccc(OCc3cc(=O)n4ccc(C)cc4n3)c2)cc1 | 68% (inactive)
62 | O=C(NCc1ccccc1Cl)c1cc2ccccc2o1 | 74% (inactive)
63 | COc1cccc(S(=O)(=O)N2CCN(Cc3ccc4c(c3)OCO4)CC2)c1 | 75% (inactive)
64 | Oc1ccc(NCc2ccc(OCc3ccccc3)cc2)cc1 | 72% (inactive)
65 | O=C(CSc1nnc(CNC(=O)c2c(F)cccc2Cl)o1)Nc1cccc(F)c1 | 82% (inactive)
66 | COc1ccc(NC(=O)CSc2nnc(-c3nonc3NC(C)=O)n2-c2ccccc2)cc1 | 60% (active)
67 | COc1cccc(C(=O)Nc2nc(-c3ccc(Br)cc3)ns2)c1 | 65% (inactive)
68 | COc1ccc(Nc2ncnc3onc(C)c23)cc1Cl | 87% (inactive)
69 | Cc1ccc(C(=O)N2CCC(C(=O)O)CC2)cc1 | 90% (inactive)

Row | SMILES | survival
70 | CCCOc1ccc(CNC(=O)c2oc3ccc4c(c3c2C)C(=O)CC(C)(CC)O4)cc1 (centres undefined) | 68% (inactive)
71 | Cc1ccc(NC(=O)c2c(C)oc3nc(C)nc(N4CCCC4)c23)c(C)c1 | 70% (inactive)
72 | Cc1ccc(C)c(CN2C(=O)C(=O)c3ccccc32)c1 | 92% (inactive)
73 | O=C1CC(c2ccc(Br)cc2)c2c(ccc3ccccc23)N1 (centres undefined) | 32% (active)
74 | COc1ccc(-c2nc3ccccc3o2)cc1NC(=O)c1cc([N+](=O)[O-])ccc1N1CCOCC1 | 44% (active)
75 | O=C(O)c1ccc(C2Nc3ccccc3-c3nnc(SCc4ccc(Cl)cc4)nc3O2)cc1 (centres undefined) | 85% (inactive)
76 | COc1ccc2c(c1)c(=O)c(C(=O)c1ccc(F)cc1)cn2CC(=O)Nc1ccc2c(c1)OCCO2 | 65% (inactive)
77 | Cc1ccc(NC(=O)Cn2nnc3sc(-c4ccccc4)cc3c2=O)cc1Cl | 52% (inactive)
78 | C=CCc1c(C)[nH]c2c(OC)cccc2c1=S | 82% (inactive)
79 | Cc1ccc(NC(=O)C2CCC(CNS(=O)(=O)c3cccc4nsnc34)CC2)c(C)c1 (centres undefined) | 95% (inactive)
80 | CCc1ccc(CN(Cc2ccco2)C(=O)COc2ccc(Cl)c(C)c2)cc1 | 38% (active)
81 | Cc1cc(C)c(NC(=O)c2oc3c(c2C)-c2[nH]ncc2CC3)c(C)c1 | 67% (inactive)
82 | CCCCn1c(C)nc2ccccc21 | 104% (inactive)
83 | Cc1ccc(C)c(S(=O)(=O)c2cnc(SCC(=O)Nc3ccc(F)cc3F)[nH]c2=O)c1 | 43% (active)
84 | COc1cc(OC)cc(C(=O)Nc2cccc(-c3cn4ccsc4n3)c2)c1 | 6% (active)
85 | COc1ccc(C2NC(=O)NC(C)=C2C(=O)Nc2ccccc2)cc1OC (centres undefined) | 116% (inactive)
86 | Cc1ccc(S(=O)(=O)c2nc(-c3ccccc3)oc2SCC(=O)NC2CCCCC2)cc1 | 166% (inactive)
87 | Cc1ccc(N2C(=O)c3n[nH]c(C)c3C2c2ccccc2Cl)cc1 (centres undefined) | 120% (inactive)
88 | O=C(NCc1ccccc1)c1cccc(Nc2nc3ccccc3n3nnnc23)c1 | 71% (inactive)
89 | CCOC(=O)c1cc2c(=O)n3ccccc3nc2n(CCCOC)c1=NC(=O)c1cc2ccccc2o1 | 65% (inactive)
